According to PubChem BioAssay AID1159580 (chemical genetic matrix, 2015):
The whole screen tested about 5,500 compounds, of which about 2,000 (36%) were called active. Inconclusive results (about 18%) are left out. Rule as the data show it: active = normalized growth mostly below about 0.91 (no sharp cut-off); inconclusive = no clear call, values can overlap the other calls; inactive = mostly above about 0.92. Some of the results follow.

Experiment: chemical genetic growth profiling, strain panel (AID 1159580);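 also: tested at 20 µM; growth read once vehicle control cultures reached saturation at 30 °C; 1 = growth at the plate median or of vehicle wells; lower values mean less growth of the strain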
Settings: growth OD

Measured: normalized growth

O=C(/C=C/c1ccc(O)c(O)c1)O[C@@H]1C[C@](O)(C(=O)O)C[C@@H](O)[C@H]1O
inactive: S. cerevisiae deletion strains, locus YKL009W, strain mrt4, active compounds read low 1.04 | S. cerevisiae deletion strains, locus YKL068W, active compounds read low 1.01 | S. cerevisiae deletion strains, locus YKL085W, strain MDH1 (second series), active compounds read low 1 | S. cerevisiae deletion strains, locus YKL085W, strain MDH1, active compounds read low 1 | S. cerevisiae deletion strains, locus YKL160W, strain elf1, active compounds read low 1.03 | S. cerevisiae deletion strains, locus YKR001C, strain vps1, active compounds read low 1.03 | S. cerevisiae deletion strains, locus YKR026C, strain gcn3, active compounds read low 0.973 | S. cerevisiae deletion strains, locus YKR091W, strain srl3, active compounds read low 0.992 | S. cerevisiae deletion strains, locus YLL001W, strain dnm1, active compounds read low 0.99 | S. cerevisiae deletion strains, locus YLL026W, active compounds read low 0.985 | S. cerevisiae deletion strains, locus YLL041C, strain sdh2, active compounds read low 0.974 | S. cerevisiae deletion strains, locus YLR027C, strain aat2, active compounds read low 0.999 | S. cerevisiae deletion strains, locus YLR039C, strain RIC1, active compounds read low 1.05 | S. cerevisiae deletion strains, locus YLR058C, strain SHM2, active compounds read low 1.01 | S. cerevisiae deletion strains, locus YLR102C, strain apc9, active compounds read low 1.01 | S. cerevisiae deletion strains, locus YLR113W, strain HOG1, active compounds read low 1 | S. cerevisiae deletion strains, locus YLR221C, strain rsa3, active compounds read low 0.972 | S. cerevisiae deletion strains, locus YLR258W, strain gsy2, active compounds read low 0.985 | S. cerevisiae deletion strains, locus YLR262C, strain YPT6 (second series), active compounds read low 0.996 | S. cerevisiae deletion strains, locus YLR262C, strain YPT6, active compounds read low 1.11 | S. cerevisiae deletion strains, locus YLR268W, strain sec22, active compounds read low 1.05 | S. cerevisiae deletion strains, locus YLR320W, strain mms22, active compounds read low 0.969 | S. cerevisiae deletion strains, locus YLR330W, strain CHS5, active compounds read low 1.01 | S. cerevisiae deletion strains, locus YLR342W, strain FKS1 (second series), active compounds read low 0.998 | S. cerevisiae deletion strains, locus YLR342W, strain FKS1, active compounds read low 0.988 | S. cerevisiae deletion strains, locus YLR357W, strain rsc2, active compounds read low 1 | S. cerevisiae deletion strains, locus YLR370C, strain arc18, active compounds read low 0.986 | S. cerevisiae deletion strains, locus YLR371W, strain rom2, active compounds read low 1.01 | S. cerevisiae deletion strains, locus YLR384C, strain iki3, active compounds read low 0.96 | S. cerevisiae deletion strains, locus YLR418C, strain cdc73, active compounds read low 0.992 | S. cerevisiae deletion strains, locus YML016C, strain PPZ1, active compounds read low 1 | S. cerevisiae deletion strains, locus YML032C, strain rad52, active compounds read low 0.999 | S. cerevisiae deletion strains, locus YML120C, strain ndi1, active compounds read low 0.993 | S. cerevisiae deletion strains, locus YML124C, strain tub3, active compounds read low 1.01 | S. cerevisiae deletion strains, locus YMR058W, strain fet3, active compounds read low 0.978 | S. cerevisiae deletion strains, locus YMR078C, strain ctf18, active compounds read low 1.02 | S. cerevisiae deletion strains, locus YMR125W, strain sto1, active compounds read low 0.99 | S. cerevisiae deletion strains, locus YMR129W, active compounds read low 0.991 | S. cerevisiae deletion strains, locus YMR205C, strain PFK2, active compounds read low 1.03 | S. cerevisiae deletion strains, locus YMR223W, strain ubp8, active compounds read low 1 | S. cerevisiae deletion strains, locus YMR231W, strain pep5, active compounds read low 0.971 | S. cerevisiae deletion strains, locus YMR263W, strain SAP30, active compounds read low 1.01 | S. cerevisiae deletion strains, locus YMR307W, strain GAS1, active compounds read low 0.959 | S. cerevisiae deletion strains, locus YNL067W, strain RPL9B, active compounds read low 1.04 | S. cerevisiae deletion strains, locus YNL071W, strain lat1, active compounds read low 0.987 | S. cerevisiae deletion strains, locus YNL128W, strain TEP1, active compounds read low 1.04 | S. cerevisiae deletion strains, locus YNL153C, strain GIM3, active compounds read low 1.02 | S. cerevisiae deletion strains, locus YNL183C, strain NPR1, active compounds read low 0.957 | S. cerevisiae deletion strains, locus YNL209W, strain ssb2, active compounds read low 0.991 | S. cerevisiae deletion strains, locus YNL233W, strain BNI4, active compounds read low 1.02 | S. cerevisiae deletion strains, locus YNL248C, strain rpa49, active compounds read low 0.982 | S. cerevisiae deletion strains, locus YNL250W, strain rad50, active compounds read low 1.03 | S. cerevisiae deletion strains, locus YNL271C, strain bni1, active compounds read low 1.01 | S. cerevisiae deletion strains, locus YNL298W, strain CLA4, active compounds read low 1.02 | S. cerevisiae deletion strains, locus YNL307C, strain MCK1, active compounds read low 1.02 | S. cerevisiae deletion strains, locus YNL322C, strain KRE1 (second series), active compounds read low 0.976 | S. cerevisiae deletion strains, locus YNL322C, strain KRE1, active compounds read low 1 | S. cerevisiae deletion strains, locus YNR049C, strain mso1, active compounds read low 0.973 | S. cerevisiae deletion strains, locus YNR052C, strain pop2, active compounds read low 1.01 | S. cerevisiae deletion strains, locus YOL006C, strain TOP1, active compounds read low 1.15 | S. cerevisiae deletion strains, locus YOL012C, strain htz1 0.974 | S. cerevisiae deletion strains, locus YOL147C, strain pex11, active compounds read low 1.02 | S. cerevisiae deletion strains, locus YOR001W, strain rrp6, active compounds read low 0.925 | S. cerevisiae deletion strains, locus YOR061W, strain CKA2, active compounds read low 1.01 | S. cerevisiae deletion strains, locus YOR069W, strain VPS5, active compounds read low 1.01 | S. cerevisiae deletion strains, locus YOR070C, strain gyp1, active compounds read low 0.985 | S. cerevisiae deletion strains, locus YOR080W, strain dia2, active compounds read low 0.983 | S. cerevisiae deletion strains, locus YOR083W, strain WHI5, active compounds read low 1.04 | S. cerevisiae deletion strains, locus YOR106W, strain vam3, active compounds read low 1 | S. cerevisiae deletion strains, locus YOR136W, strain idh2, active compounds read low 1.03 | S. cerevisiae deletion strains, locus YOR144C, strain elg1, active compounds read low 1.01 | S. cerevisiae deletion strains, locus YOR184W, strain ser1, active compounds read low 1 | S. cerevisiae deletion strains, locus YOR231W, strain MKK1, active compounds read low 1.02 | S. cerevisiae deletion strains, locus YOR265W, strain rbl2, active compounds read low 0.999 | S. cerevisiae deletion strains, locus YOR270C, strain vph1, active compounds read low 0.924 | S. cerevisiae deletion strains, locus YOR290C, strain snf2, active compounds read low 1.01 | S. cerevisiae deletion strains, locus YOR316C, strain cot1, active compounds read low 1.02 | S. cerevisiae deletion strains, locus YPL051W, strain arl3, active compounds read low 0.999 | S. cerevisiae deletion strains, locus YPL055C, strain LGE1, active compounds read low 1.03 | S. cerevisiae deletion strains, locus YPL078C, strain atp4, active compounds read low 1.02 | S. cerevisiae deletion strains, locus YPL106C, strain sse1, active compounds read low 0.995 | S. cerevisiae deletion strains, locus YPL240C, strain hsp82, active compounds read low 0.969 | S. cerevisiae deletion strains, locus YPL256C, strain CLN2, active compounds read low 1.01 | S. cerevisiae deletion strains, locus YPR119W, strain clb2, active compounds read low 1.01 | S. cerevisiae deletion strains, locus YPR141C, strain kar3, active compounds read low 1.01 | S. cerevisiae deletion strains, locus YPR163C, strain tif3, active compounds read low 1.03 | S. cerevisiae deletion strains, locus YPR167C, strain met16, active compounds read low 1.01 | S. cerevisiae deletion strains, strain wtn01, active compounds read low 1.05 | S. cerevisiae strains, strain wild type, active compounds read low 1.01
